From PubChem BioAssay (NCI)
Compounds without any hit were thinned out: in the full panel of roughly 83,000, 20% have a hit.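 For each line, cells grew in 96-well plates with the test compound present at a single concentration for 48 hours.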 Values without a mark were called inactive. Active and inactive are the calls of the source. How the source made its calls: active means growth percent below 10; inactive means the rest.

Key:
Test in all cases: NCI-60 one-dose screen, 48 h (100 = growth as untreated, 0 = no growth, -100 = all killed)
Details in all cases: 10 µM unless noted
HCT-15 colon = system: HCT-15 colon
HT29 colon = system: HT29 colon
SNB-75 CNS = system: SNB-75 CNS
SNB-19 CNS = system: SNB-19 CNS
U251 CNS = system: U251 CNS
SK-MEL-5 melanoma = system: SK-MEL-5 melanoma
UACC-62 melanoma = system: UACC-62 melanoma
LOX IMVI melanoma = system: LOX IMVI melanoma
SK-MEL-28 melanoma = system: SK-MEL-28 melanoma
PC-3 prostate = system: PC-3 prostate

| SMILES | growth (HCT-15 colon) | growth (HT29 colon) | growth (SNB-75 CNS) | growth (SNB-19 CNS) | growth (U251 CNS) | growth (SK-MEL-5 melanoma) | growth (UACC-62 melanoma) | growth (LOX IMVI melanoma) | growth (SK-MEL-28 melanoma) | growth (PC-3 prostate) |
| --- | --- | --- | --- | --- | --- | --- | --- | --- | --- | --- |
| CCCCCCCSc1ccc(C(=O)O)cc1 | 111% | 112% | 71.2% | 95.4% | 95.1% | 108% | 98.6% | 103% | 105% |  |
| COc1ccc(OC)c(C(=O)Nc2cccc(-c3cc(=O)c4ccccc4o3)c2)c1 | 93.4% | 91.3% | 64.4% | 70.7% | 93.8% |  | 87.1% | 97.4% | 104% | 92.8% |
| COc1cc2c(cc1OC)-c1ccc3cc4c(cc3c1N(CCN(C)C)C2)OCO4 | 56.7% | -45.8% (active) | -5.56% (active) | 8.26% (active) | -42.9% (active) | -10.9% (active) | 3.42% (active) | -83.2% (active) | 43.7% |  |
| COc1ccc(OC)c(/C=C2\COc3ccc(O)cc3C2=O)c1 | 78.5% | 45.9% | 116% | 84.5% | 84.6% |  | 84.3% | 51.3% | 94.9% | 95.2% |
| O=C(Nc1cccc2[nH]c(C(F)(F)F)nc12)c1cc(Cl)ccc1Cl | 29.2% | 52.1% | 75.6% | 32.3% | 15.8% |  | 20.5% | 38.1% | 44.3% | 15.5% |
| CN(C)c1ccc(-c2cc(-c3ccc(Nc4nc(Nc5ccccc5)nc(Nc5ccc(Cl)cc5)n4)cc3)nc(N)n2)cc1 | 34.4% | 34.2% | 48.2% | 66.8% | 29.6% | 31.3% | 49.9% | 38.1% | 75.4% |  |
| N#Cc1cnn2c(-c3ccc(Cl)cc3)nc(NC3CC3)nc12 | 90.1% | 88.8% | 87.7% | 86.6% | 97.3% | 95.3% | 85.6% | 99% | 113% |  |
| Nc1ccc(S(=O)(=O)Nc2ccsc2-c2nc(-c3ccccc3)no2)cc1 | 34.1% | 11.8% | 54.8% | 69.3% | 41.7% |  | 50.7% | 68% | 71.2% | 53.1% |
| COc1cc(/C=C/C(=O)c2ccc(Nc3nc(Nc4ccccc4)nc(Nc4ccc(Cl)cc4)n3)cc2)cc(OC)c1OC | 55.8% | 46.8% | 57.5% | 92.8% | 37.4% | 39% | 59.8% | 66.5% | 39.9% |  |
| CCC(O)(C(c1ccccc1)c1ccccn1)C(c1ccccc1)c1ccccn1 (centres undefined) | 103% | 102% | 99.4% | 108% | 107% |  | 113% | 98% | 107% | 97.4% |
| CCCCS(=O)(=O)Oc1ccc(-c2nc(C)c(C(=O)OCC)s2)cc1C=O | 50.6% | 18.5% | 89% | 53.8% | 49.6% |  | 64.6% | 28.3% | 90% | 53.9% |
| COc1ccc(OC)c(/C=C2\COc3ccc(O)c(O)c3C2=O)c1 | 1.18% (active) | 33.7% | 11.7% | 33.9% | 19% |  | 28.9% | -63.1% (active) | 48.7% | 26.6% |
| C=C(CNCCc1ccc(O)cc1)[C@@H]1CC[C@]2(COC3CCCCO3)CC[C@]3(C)[C@H](CC[C@@H]4[C@@]5(C)CCC(N)C(C)(C)[C@@H]5CC[C@]43C)[C@@H]12 (some centres undefined) | -93% (active) | -93.8% (active) | -88% (active) | -85.8% (active) | -91.7% (active) |  | -87% (active) |  | -94.9% (active) | -91% (active) |
| Clc1cnc(Nc2ccc(OCCN3CCCC3)cc2)nc1NCc1ccco1 | 6.01% (active) | 11.3% | -3.83% (active) | 38.6% | 19.6% |  | 46.5% |  | 51.7% | 28.7% |
| CCN(CC)CCOc1ccc(/C(=C(\C)c2ccc(OC)c(F)c2)c2ccc(Cl)cc2)cc1 | 7.79% (active) | 14.9% | 94.7% | 91.8% | 66.8% |  | 60.1% | 1.85% (active) | 68% | 64.8% |
| O=C(/C=C/C12c3ccccc3C(c3ccccc31)C1C(=O)N(c3ccccc3)C(=O)C12)c1ccc(Cl)cc1 (centres undefined) | -0.519% (active) | 8.4% (active) | 72.1% | 39.4% | 19.8% | -55.2% (active) | 5.42% (active) | -81.1% (active) | 4.17% (active) |  |
| O=C1CC(c2ccc3c(c2)OCO3)Nc2cc3c(cc21)OCO3 (centres undefined) | 14% | 1.47% (active) | 14.3% | 28.3% | 7.39% (active) |  | 21% | 25.3% | 65.6% | 17.7% |
| N#Cc1c(N)nc2c(nnn2-c2cccc(Br)c2)c1N | 104% | 102% | 97.6% | 95.9% | 93% | 96.4% | 95.6% | 102% | 117% |  |
| COC(=O)Nc1nc2ccc(C(=O)C3CC3)cc2[nH]1 | -1.31% (active) | 1.32% (active) | 9.46% (active) | 13.5% | 12.8% |  | 30.3% | 34.7% | 49% | 14.7% |
| Cc1nc(Nc2ccccn2)sc1C(=O)/C=C/c1ccc(Br)cc1 | 30.4% | 25.9% | 40.2% | 69.2% | 59.8% |  | 61.5% | 32.2% | 99.6% | 56.3% |
| C=C(C)[C@@H]1CC[C@]2(CNCCO)CC[C@]3(C)[C@H](CC[C@@H]4[C@@]5(C)CCC(N)[C@@](C)(CO)[C@@H]5CC[C@]43C)[C@@H]12 (some centres undefined) | 32.4% | -56.8% (active) | 73.5% | 29.8% | -86.1% (active) |  | -75.7% (active) |  | -85.7% (active) | 20.1% |
| CN(C)c1ccc(/C=C/c2c(F)cccc2F)cc1 | 98.6% | 92.3% | 88.4% | 105% | 89.9% |  | 97.9% | 88.1% | 109% | 81.7% |
| OCCCCc1nccc2c1[nH]c1ccccc12 | 104% | 94.6% | 80.5% | 110% | 108% | 97.5% | 96.8% | 99.8% | 111% |  |
| C=C1C(=O)O[C@H]2[C@H]1CC/C(COC(=O)/C=C\C(=O)NCc1ccc(Cn3c(=O)sn(CCCI)c3=O)cc1)=C\CC[C@@]1(C)O[C@@H]21 | -38% (active) | -30.1% (active) | -63.9% (active) | 1.92% (active) | -72% (active) |  | -98.2% (active) | -83.2% (active) | -94.7% (active) | -70.6% (active) |
| CN(C)CCn1cc(-c2ccc3c(Nc4ccc(CC(=O)Nc5cccc(F)c5)cc4)ncnc3c2)cn1 | 22.1% [30 µM] | -40.7% [30 µM] (active) | -87% [30 µM] (active) | -60% [30 µM] (active) | -52.4% [30 µM] (active) |  | -81.6% [30 µM] (active) | -50.2% [30 µM] (active) | -89.6% [30 µM] (active) | -25.2% [30 µM] (active) |
| O=C(CCc1nc(-c2cccc(Cl)c2)no1)Nc1ccccn1 | 95.2% | 106% | 93.7% | 97.6% | 111% |  | 91% | 97.3% | 99.5% | 97.4% |
| Cc1ccc(Nc2ccc(Nc3ccc(C)cc3S(=O)(=O)O)c3c2C(=O)c2ccccc2C3=O)c(S(=O)(=O)O)c1 | 103% | 98.4% | 85.3% | 108% | 107% | 102% | 97.3% | 102% | 107% |  |
| CCOC(=O)c1nnn(-c2ccccc2)c1C1=CN(C)CCC1 | 99% | 99.1% | 89.8% | 108% | 102% | 105% | 100% | 97.3% | 111% |  |
